Activity change, negative = inhibition and Potency data for 59 molecules are collected here from PubChem BioAssay AID881 (National Center for Advancing Translational Sciences (NCATS), 2007).

Screen size: about 110,000 compounds; about 610 (0.55%) were called active. Where a call stands in place of a potency, no number is given. About 3% were inconclusive and are not listed. Many of the other results were omitted from the sample, so actives are more common in it than they were. A number with no mark means an inactive call. Calls follow the shape of the dose curve; as a rule, active = well fitted inhibition curve with a large enough effect; inconclusive = small, poorly fitted or top-dose-only effect; inactive = no such curve, though single readings can be large or run the other way.
Potency is read from the fitted curve at half-maximal effect.

Chain of Polyunsaturated fatty acid lipoxygenase ALOX15B (Homo sapiens) (O15296 whole entry, looked up): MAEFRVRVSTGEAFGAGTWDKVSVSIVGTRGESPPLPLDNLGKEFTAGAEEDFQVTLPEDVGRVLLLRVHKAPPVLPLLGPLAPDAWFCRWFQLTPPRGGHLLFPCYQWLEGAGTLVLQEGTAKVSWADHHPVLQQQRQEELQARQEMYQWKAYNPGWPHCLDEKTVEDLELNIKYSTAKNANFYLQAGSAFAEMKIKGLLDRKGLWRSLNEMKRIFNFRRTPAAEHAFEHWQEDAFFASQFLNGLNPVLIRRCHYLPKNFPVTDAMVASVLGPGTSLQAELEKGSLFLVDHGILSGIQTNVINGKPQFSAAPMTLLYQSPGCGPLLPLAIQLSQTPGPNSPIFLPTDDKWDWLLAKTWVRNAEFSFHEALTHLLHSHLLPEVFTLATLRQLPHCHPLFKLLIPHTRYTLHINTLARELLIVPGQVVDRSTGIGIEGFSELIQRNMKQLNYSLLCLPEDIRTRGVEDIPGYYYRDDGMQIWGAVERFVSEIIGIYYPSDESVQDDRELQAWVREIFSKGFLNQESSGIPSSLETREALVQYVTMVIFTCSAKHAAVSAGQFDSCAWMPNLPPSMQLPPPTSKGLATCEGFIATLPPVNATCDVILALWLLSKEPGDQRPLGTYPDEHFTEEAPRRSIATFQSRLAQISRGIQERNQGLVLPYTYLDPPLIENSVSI

The target of this assay is Polyunsaturated fatty acid lipoxygenase ALOX15B (Homo sapiens) (UniProt O15296). Description: qHTS Assay for Inhibitors of 15-hLO-2 (15-human lipoxygenase 2). Also: nearly all actives have a fitted effect of over 60% in size. The following applies: purified 15hLO-2, xylenol orange hydroperoxide absorbance; series mostly up to 57.1 µM. A digest of the protocol:
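Purified human 15hLO-2 (50 nM final) preincubated with compounds 15 min at room temperature in 25 mM Hepes pH 7.5, 0.01% Triton X-100, then 45 uM arachidonic acid added for 90 min; hydroperoxide detected via ferrous/xylenol orange, 573/405 nm absorbance ratio.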
Background: In qHTS, concentration-response curves come from the screen itself.
Turning to `CCN(CC)C(=O)CSc1nnc(-c2cccc(OC)c2)o1`, the activity change, negative = inhibition result was “inactive”.
Same read-out and setting: as for `Cc1nnc(NC(=O)CCCOc2ccccc2)s1`, the entry is “inactive”.
Take `Cc1cccc(-n2ncc(C#N)c2-n2cccc2)c1`: the activity change, negative = inhibition entry was “inactive”.
For `CCOC(=O)C1=C(C(=O)OCC)C(C(=O)OCC)N(S(=O)(=O)C(F)(F)F)c2ccccc21` (centres undefined), the activity change, negative = inhibition was 7.83% [at 0.0915 µM].
`COc1ccc(CN2CN(C(C)C)CSC2=S)cc1`: the Potency was 5.01 µM (active).
Consider `O=c1cc(-c2ccc(O)c(O)c2)oc2cccc(O)c12`, for which the Potency was 12.6 µM (active).
Consider `C(=N/N1CCN(c2ccccc2)CC1)/c1cccs1`, for which the activity change, negative = inhibition result was “inactive”.
Take `CCc1c(C)[nH]c(=S)c(C#N)c1C`: the Potency was 31.6 µM (active).
`CCCCN1C(=O)/C(=C2/C=CC=CN2C)SC1=S`: the activity change, negative = inhibition result is “inactive”.
Same read-out and setting: as for `CC(C)NC(=O)C(=O)NCCN1CCN(S(=O)(=O)c2ccc(Cl)cc2)CC1`, the entry is “inactive”.
On the same count and under the same terms, as for `O=C(NCc1ccco1)C1(c2ccc(Cl)cc2)CCCC1`, the entry is “inactive”.
Regarding `CC(=O)N1C(=O)C2(Nc3ccccc3N2)c2ccccc21`, the activity change, negative = inhibition result was “inactive”.
Regarding `Cc1ccc(/C=N/NC(=O)Cn2nc(C)c(Br)c2C)o1`, the activity change, negative = inhibition result was “inactive”.
Turning to `Cc1ccc(NC2(C#N)C(=O)Nc3ccccc32)cc1` (centres undefined), the activity change, negative = inhibition entry is “inactive”.
Regarding `CCCNC(=S)NC1CC2CCCC(C1)N2CC(C)C` (centres undefined), the activity change, negative = inhibition entry is “inactive”.
For `O=C(c1cccc(N2CCCC2=O)c1)N1CCOCC1`, the activity change, negative = inhibition entry is “inactive”.
The same measure, in the same setting: to `Cc1ccc(-c2csc(NC(=O)Cc3cccs3)n2)cc1C` belongs “inactive”; to `CC(=O)c1cccc(NC(=O)C2CCCN2S(=O)(=O)c2cccc3nsnc23)c1` (centres undefined), “inactive”.
In the case of `Cc1ccc(-c2cccc([C@H]3[C@@H]4C=CC[C@@H](C)[C@@H]4C(=O)N3Cc3ccccc3)c2)cc1`, the activity change, negative = inhibition was 17.8% [at 0.0915 µM].
Same read-out and setting: as for `COc1ccc(N(CC(=O)NC2CCCCC2)S(=O)(=O)c2c(C)[nH]c(=O)[nH]c2=O)cc1`, the entry is “inactive”; as for `C=CCC1CCC(=O)N2CCCC12` (centres undefined), -5.32% [at 0.0915 µM].
For the molecule `Cc1cc2cc(CNC(=O)c3cccs3)ccc2[nH]1`, the activity change, negative = inhibition result is “inactive”.
Regarding `O=C(Nc1nnc(C2CC2)s1)c1ccccn1`, the activity change, negative = inhibition entry was “inactive”.
For `COc1ccc(C(=O)NNC(=O)c2cnccn2)cc1[N+](=O)[O-]`, the activity change, negative = inhibition result is “inactive”.
Take `Cn1ccs/c1=N\S(=O)(=O)c1ccc(C(C)(C)C)cc1`: the activity change, negative = inhibition entry was “inactive”.
In the case of `FC(F)(F)c1cnc(Oc2ccccc2-c2nnc(-c3ccc(Cl)cc3)o2)c(Cl)c1`, the activity change, negative = inhibition result is “inactive”.
In the case of `Cc1ccccc1NC(=S)Nc1cccc([N+](=O)[O-])c1`, the activity change, negative = inhibition entry is “inactive”.
Still for that read-out and setting: to `C=CCN(N=Nc1cccc([N+](=O)[O-])c1)c1cccc([N+](=O)[O-])c1` belongs “inactive”; to `Cc1ccc(F)c(NC(=O)CCc2ccccc2)c1`, “inactive”.
Consider `O=C(O)CCC(=O)O`, for which the activity change, negative = inhibition is 15.2% [at 0.0915 µM].
With `CC1=C(/C=C/C(C)=C/C=C/C(C)=C/C=C/C=C(C)/C=C/C=C(C)/C=C/C(=O)[C@]2(C)C[C@@H](O)CC2(C)C)C(C)(C)C[C@H](O)C1`, the activity change, negative = inhibition was 24.6% [at 0.0915 µM].
As to `COc1ccc(C)cc1N(C)C(=O)c1coc(=O)c2ccccc12`, the activity change, negative = inhibition entry was “inactive”.
Consider `N#CC1=C(SCc2ccc(C#N)cc2)N=C(N)C(c2nc(-c3ccccc3)cs2)C12CCCCC2` (centres undefined), for which the activity change, negative = inhibition result is “inactive”.
Turning to `O=C(NCc1ccco1)C1CCCN(S(=O)(=O)c2ccccc2)C1` (centres undefined), the activity change, negative = inhibition result was “inactive”.
As to `COc1ccc(-c2cc3nc(C)c(CCC(=O)NC(C)CCc4ccco4)c(C)n3n2)c(OC)c1` (centres undefined), the activity change, negative = inhibition entry was “inactive”.
On to `CCN1C(=O)/C(=C\N2CCN(c3ccccc3)CC2)SC1=S`, for which the activity change, negative = inhibition result was “inactive”.
Regarding `CC1(C)O[C@@H]2C[C@@H]3[C@H]4C[C@@H](F)C5=CC(=O)C=C[C@]5(C)[C@@]4(F)[C@@H](O)C[C@]3(C)[C@]2(C(=O)CO)O1`, the activity change, negative = inhibition is -10.6% [at 0.0915 µM].
For `Oc1c(Cl)cc(Cl)c(Cl)c1Cc1c(O)c(Cl)cc(Cl)c1Cl`, the Potency is 10 µM (active).
`CCOC(=O)Cn1c(-c2cccnc2Cl)nc2ccccc21`: the activity change, negative = inhibition result is “inactive”.
As to `C/C=C1\C2C=C(C)CC1(N)c1ccc(=O)[nH]c1C2` (centres undefined), the activity change, negative = inhibition was -9.9% [at 0.0915 µM].
`COc1ccc(C(=O)Nc2ccc(S(=O)(=O)NC(C)C)cc2)cc1`: the activity change, negative = inhibition entry is “inactive”.
Turning to `O=C(c1cccc(F)c1)N1CCN(c2ccc([N+](=O)[O-])c(N3CCCCC3)c2)CC1`, the activity change, negative = inhibition result was “inactive”.
`COc1cc(/C=N/O)cc(Br)c1OCc1cccc(Cl)c1`: the activity change, negative = inhibition entry was “inactive”.
Turning to `COc1cc(OC)c2c(c1)OC(=O)CC2c1cc(OC)c(OC)c(OC)c1` (centres undefined), the activity change, negative = inhibition is -2.71% [at 0.0915 µM].
`COc1ccc(-c2c(C)cc3oc(=O)cc(-c4ccccc4)c3c2C)cc1F`: the activity change, negative = inhibition is -14% [at 0.0915 µM].
On the same count and under the same terms, to `Cc1ccccc1OCC(=O)NCC(=O)OCC(=O)c1ccc2ccccc2c1` belongs “inactive”; to `Cc1ccc(CNC(=O)CCNC(=O)Cn2ccc3ccccc3c2=O)cc1`, “inactive”; to `COc1ccc(C2CC(=O)Oc3ccc(C(C)(C)C)cc32)cc1` (centres undefined), -11.2% [at 0.0915 µM].
For the molecule `N#Cc1ccc(Oc2cc(C(F)(F)F)nc(-c3ccccn3)n2)cc1`, the activity change, negative = inhibition entry is “inactive”.
`CCOCCCNC(=O)C(NC(=O)c1ccc(=O)[nH]c1)c1ccc(C)cc1` (centres undefined): the activity change, negative = inhibition entry was “inactive”.
As for `Cc1cnc(NC(=O)CSc2nnc(C)s2)s1`, the activity change, negative = inhibition result was “inactive”.
Regarding `CCCCCCSc1nsc(N)n1`, the activity change, negative = inhibition entry was “inactive”.
Turning to `CCCn1c(C(Cc2ccccc2)NC(=O)COC)nc2ccccc21` (centres undefined), the activity change, negative = inhibition result was “inactive”.
With `Cc1ccccc1-c1ccc(C(=O)O)s1`, the activity change, negative = inhibition is -3.34% [at 0.0915 µM].
Consider `O=C1Nc2ccccc2C12Nc1ccccc1S2` (centres undefined), for which the Potency is 7.94 µM (active).
Take `O=C(Oc1ccccc1)Oc1ccc2c(c1)oc(=O)c1ccccc12`: the activity change, negative = inhibition entry is “inactive”.
The same measure, in the same setting: as for `O=[N+]([O-])c1cccc(-c2nnc3c4ccccc4c4ccccc4n23)c1`, the entry is “inactive”; as for `COc1cccc(-c2cc(=O)c3cc(NC(=O)c4ccc(C)cc4)ccc3[nH]2)c1`, -28.3% [at 0.0915 µM].
`CCCCCCCCCCCCCCCCO`: the activity change, negative = inhibition is 14.3% [at 0.0915 µM].
